For some of these results: Entries with a potency or affinity are not part of this list. Active and inactive are the calls of the source.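 Rule for the calls, unless noted: active = earlier screen potentiator hit that boosts the TRPC4 ion channel at some dose, with a dose response; inactive = no potentiation, no dose response, or not a prior hit.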
Tests used:
[1] = test system: TRPC4 beta (transient receptor potential cation channel C4), mouse; assay: TRPC4 cation channel opening, retest – cell-based, Fluo4 calcium, HEK293 TRPC4beta/mu-opioid, duplicates, 10 µM, confirmation (AID 2426;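 active = fluorescence ratio normalized to control raised more than 50% in primary screen plus both repeat runs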); settings: Fluo4 calcium fluorescence, at 10 µM; hits give high values
[2] = test system: transient receptor potential cation channel C4 beta (TRPC4), mouse; assay: TRPC4 cation channel opening, second retest – cell-based, second round, Fluo4, HEK293 TRPC4beta/mu-opioid, 1 µM, confirmation (AID 2461;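 active = primary screen active and over 50% activation in each of two duplicate runs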); settings: Fluo4 calcium fluorescence, at 1 µM; hits give high values
[3] = test system: TRPC4 (transient receptor potential cation channel C4 beta), mouse; assay: potentiation of DAMGO EC20 TRPC4 response – cell-based, second round, Fluo-4, HEK293 TRPC4beta/mu-opioid, 1 µM, confirmation (AID 2554;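 active = primary screen hit whose fluorescence ratio, in both repeats, exceeds the weak agonist control mean by 3 SD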); settings: DAMGO EC20, Fluo-4 calcium flux, at 1 µM; hits give high values
[4] = test system: TRPC4 beta (transient receptor potential cation channel C4), mouse; assay: potentiation of DAMGO EC20 TRPC4 response – cell-based, Fluo-4, HEK293 TRPC4beta/mu-opioid, confirmation (AID 2555;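 active = primary screen hit whose calcium fluorescence ratio, in both repeats, exceeds the weak agonist control mean by 3 SD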); settings: DAMGO EC20, Fluo-4 calcium flux, at 10 µM; hits give high values
[5] = target: Short transient receptor potential channel 4 (Mus musculus) (UniProt Q9QUQ5); assay: blockers of DAMGO-evoked TRPC4 calcium flux – cell-based, Fluo4, HEK293 TRPC4beta/mu-opioid, confirmation (AID 2636;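 active = calcium signal cut by more than 3 SD below the full-agonist control yet still positive, in both repeats and the earlier primary screen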); settings: at 10 µM; hits give high values
[6] = target: Short transient receptor potential channel 4 (Mus musculus) (UniProt Q9QUQ5); assay: blockers of DAMGO-evoked TRPC4 calcium flux – cell-based, second round, Fluo4, HEK293 TRPC4beta/mu-opioid, 1 µM, confirmation (AID 2637;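 active = calcium signal ratio cut to more than 3 SD under the fully stimulated control mean yet still positive, in both repeats and the primary screen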;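 for inhibition: percent of integrated ratio relative to wells lacking test compound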); settings: at 1 µM; hits give high values
[7] = target: Short transient receptor potential channel 4 (Mus musculus) (UniProt Q9QUQ5); assay: calcium entry via TRPC4 opening agents – cell-based, HEK293 TRPC4/mu-opioid, Fluo-4 calcium, dose response (AID 434937;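 active = primary screen activator hit with a dose response curve and TRPC4 channel activation at any tested dose; inactive = no activation, no dose response, or not a primary hit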)
[8] = target: Short transient receptor potential channel 4 (Mus musculus) (UniProt Q9QUQ5); assay: potentiation of DAMGO-evoked TRPC4 calcium signal – cell-based, HEK293 TRPC4/mu-opioid, Fluo-4 calcium, EC20 DAMGO, dose response (AID 434941);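 note: calcium entry triggered by an EC20 dose of DAMGO at the co-expressed mu-opioid receptor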
[9] = target: Short transient receptor potential channel 4 (Mus musculus) (UniProt Q9QUQ5); assay: block of DAMGO-driven TRPC4 calcium entry – cell-based, HEK293 TRPC4/mu-opioid, Fluo-4 calcium, dose response (AID 434942;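 active = primary screen inhibitor hit that blocks the TRPC4 channel at some tested dose, yielding a dose curve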)
[10] = target: Short transient receptor potential channel 6 (Mus musculus) (UniProt Q61143); assay: TRPC6 blockade by TRPC4 inhibitor hits – cell-based, HEK293, membrane potential dye, duplicate, selectivity assay for TRPC4 inhibitor project, confirmation (AID 434948;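 active = active in primary screen and both duplicates, each dropping signal beyond three positive-control SD with fluorescence still positive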); settings: HEK293 TRPC6, membrane potential dye fluorescence, at 10 µM, stimulated with maximal-effect acetylcholine; hits give high values
[11] = target: Short transient receptor potential channel 6 (Mus musculus) (UniProt Q61143); assay: TRPC6 opening by TRPC4 activator hits – cell-based, HEK293, membrane potential dye, duplicate, selectivity assay for TRPC4 activator project, confirmation (AID 434950;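 active = membrane potential signal rise above negative control mean plus 3 SD in both duplicates, also active in the earlier TRPC4 screen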); settings: HEK293 TRPC6, membrane potential fluorescence, at 10 µM; activation: hits give high values; outcome: activation
[12] = target: Short transient receptor potential channel 6 (Mus musculus) (UniProt Q61143); assay: positive modulators of mouse TRPC6 channel – HEK293 cells, membrane potential dye, duplicate, selectivity assay for TRPC4 potentiator project, confirmation (AID 434952;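 active = compound raising the membrane signal above positive-control mean plus 3 SD in both repeats, and a primary screen hit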); settings: HEK293 TRPC6, membrane potential dye fluorescence, at 10 µM, maximal acetylcholine added after compound; hits give high values
[13] = target: Short transient receptor potential channel 4 (Mus musculus) (UniProt Q9QUQ5); assay: calcium flux activators in TRPC4/5HT1a cells, counter-screen for TRPC4 activator project, cell-based, second counter screen, HEK293 TRPC4/5HT1a, Fluo-4 (AID 434977;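 active = calcium signal rise above buffer-control mean plus 5 SD in both duplicates, and also a hit in the primary screen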); settings: Fluo-4 calcium flux, at 10 µM; hits give high values
[14] = serotonin-gated TRPC4 signal block – cell-based, second counter screen, HEK293 TRPC4/5HT1a, Fluo-4, counter-screen for TRPC4 inhibitor project, confirmation (AID 434978;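 active = primary screen active whose calcium signal fell more than 3 SD beyond the full-serotonin control mean in both duplicate plates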;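 for outcome: serotonin given first at submaximal then at maximal dose after compound preincubation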); settings: Fluo-4 calcium flux, at 10 µM, serotonin added to trigger calcium flux; hits give high values
[15] = test system: TRPC4 (mouse), co-expressed with 5HT1a in HEK293; assay: enhancement of serotonin-evoked TRPC4 response – cell-based, second counter screen, HEK293 TRPC4/5HT1a, Fluo-4, counter-screen for TRPC4 potentiator project, confirmation (AID 434979;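 active = signal rise over 3 SD above mean of control wells given weak agonist, in both repeats and first screen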); settings: Fluo-4 calcium flux, at 10 µM, serotonin added at its EC20 dose; hits give high values
[16] = nonspecific calcium rise without TRPC4 – cell-based, HEK293 mu-opioid receptor line, counter-screen for TRPC4 activator project, confirmation (AID 449723;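 active = hit in primary screen, with calcium signal over 5 SD above buffer well mean in both duplicates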;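 note: counter screen cells carry the mu-opioid receptor alone and lack TRPC4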); settings: HEK293 mu-opioid cells, Fluo-4 calcium fluorescence, at 10 µM; hits give high values
[17] = nonspecific potentiation of DAMGO calcium response – cell-based, HEK293 mu-opioid receptor line, counter-screen for TRPC4 allosteric potentiator project, confirmation (AID 449724;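 active = calcium signal rise more than 3 SD above the low-dose agonist control mean, in both duplicate plates and the primary screen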); settings: HEK293 mu-opioid receptor cells, Fluo-4 calcium flux, at 10 µM, compound added before EC20 DAMGO stimulus; hits give high values

Chain of Short transient receptor potential channel 6 (Mus musculus) (Q61143 whole entry, looked up): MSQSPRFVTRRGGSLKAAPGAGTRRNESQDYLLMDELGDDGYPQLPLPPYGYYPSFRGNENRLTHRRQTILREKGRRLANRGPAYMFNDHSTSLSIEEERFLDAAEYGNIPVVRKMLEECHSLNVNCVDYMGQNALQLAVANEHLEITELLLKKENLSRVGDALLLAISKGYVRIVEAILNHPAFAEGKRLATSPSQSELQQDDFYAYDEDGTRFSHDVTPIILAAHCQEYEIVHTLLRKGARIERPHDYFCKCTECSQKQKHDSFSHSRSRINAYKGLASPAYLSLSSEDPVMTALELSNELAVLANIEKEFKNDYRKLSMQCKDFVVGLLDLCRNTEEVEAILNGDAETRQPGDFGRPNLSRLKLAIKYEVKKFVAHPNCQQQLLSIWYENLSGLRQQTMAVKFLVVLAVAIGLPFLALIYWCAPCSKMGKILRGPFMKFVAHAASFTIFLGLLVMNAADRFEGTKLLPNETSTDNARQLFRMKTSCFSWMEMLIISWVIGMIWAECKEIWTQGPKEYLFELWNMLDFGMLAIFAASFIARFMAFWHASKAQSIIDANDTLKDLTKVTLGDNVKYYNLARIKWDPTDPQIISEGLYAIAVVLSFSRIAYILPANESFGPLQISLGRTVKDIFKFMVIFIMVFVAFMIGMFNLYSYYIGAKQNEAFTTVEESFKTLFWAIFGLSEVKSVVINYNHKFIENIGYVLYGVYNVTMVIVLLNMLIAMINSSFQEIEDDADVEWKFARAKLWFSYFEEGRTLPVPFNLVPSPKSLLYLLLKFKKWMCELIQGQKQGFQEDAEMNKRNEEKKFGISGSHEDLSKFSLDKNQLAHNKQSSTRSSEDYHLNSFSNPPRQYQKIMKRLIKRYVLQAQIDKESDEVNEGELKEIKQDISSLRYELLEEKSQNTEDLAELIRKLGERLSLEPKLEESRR
Chain of Short transient receptor potential channel 4 (Mus musculus) (Q9QUQ5 whole entry, looked up): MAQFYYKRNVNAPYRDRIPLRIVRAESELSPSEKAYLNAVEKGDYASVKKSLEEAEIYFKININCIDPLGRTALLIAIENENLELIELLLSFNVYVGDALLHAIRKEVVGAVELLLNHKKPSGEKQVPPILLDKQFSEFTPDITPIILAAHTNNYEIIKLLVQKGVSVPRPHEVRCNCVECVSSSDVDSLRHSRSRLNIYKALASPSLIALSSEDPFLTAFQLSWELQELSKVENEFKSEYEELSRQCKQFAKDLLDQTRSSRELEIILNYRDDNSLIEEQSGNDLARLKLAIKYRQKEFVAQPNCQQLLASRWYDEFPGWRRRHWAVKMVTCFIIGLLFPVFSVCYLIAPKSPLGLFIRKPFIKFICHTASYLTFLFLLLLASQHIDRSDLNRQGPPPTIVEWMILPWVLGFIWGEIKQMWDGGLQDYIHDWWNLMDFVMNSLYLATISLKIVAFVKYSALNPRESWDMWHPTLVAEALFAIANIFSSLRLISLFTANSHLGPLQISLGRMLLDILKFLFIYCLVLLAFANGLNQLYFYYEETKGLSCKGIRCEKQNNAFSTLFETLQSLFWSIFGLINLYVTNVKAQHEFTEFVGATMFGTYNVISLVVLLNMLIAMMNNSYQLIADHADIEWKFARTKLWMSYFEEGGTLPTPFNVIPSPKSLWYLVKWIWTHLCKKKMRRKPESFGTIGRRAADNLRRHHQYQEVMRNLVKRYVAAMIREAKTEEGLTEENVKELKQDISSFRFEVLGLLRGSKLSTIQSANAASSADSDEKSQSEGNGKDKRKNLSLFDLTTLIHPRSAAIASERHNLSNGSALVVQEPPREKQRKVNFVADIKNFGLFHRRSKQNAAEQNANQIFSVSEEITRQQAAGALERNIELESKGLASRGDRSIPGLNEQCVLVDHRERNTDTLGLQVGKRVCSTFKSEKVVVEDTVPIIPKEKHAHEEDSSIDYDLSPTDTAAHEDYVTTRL

CN1CCN(c2ccc(Cl)cc2NC(=O)CC2OC(=O)c3ccccc32)CC1 (stereo not drawn)
inactive: outcome [1] | outcome [2] | outcome [5] | outcome [6] | outcome [7] | outcome [8] | outcome [9] | outcome [10] | outcome [11] | outcome [12] | outcome [13] | outcome [14] | outcome [16] | outcome [17]
active: potentiation [3] 33% | potentiation [4] 33% | potentiation [15] 24.4%

O=C(Nc1ccc2c(c1)OCO2)c1cnn2cccnc12
inactive: outcome [1] | outcome [2] | outcome [3] | outcome [5] | outcome [6] | outcome [7] | outcome [8] | outcome [9] | outcome [10] | outcome [11] | outcome [12] | outcome [13] | outcome [14] | outcome [16] | outcome [17]
active: potentiation [4] 38% | potentiation [15] 48.5%

Cc1cc(/C=N/NC(=O)c2cccc([N+](=O)[O-])c2)c(C)n1-c1ccc(Cl)cc1Cl
active: inhibition [5] 88% | inhibition [6] 58% | inhibition [14] 35.8%
inactive: outcome [1] | outcome [2] | outcome [3] | outcome [4] | outcome [7] | outcome [8] | outcome [9] | outcome [10] | outcome [11] | outcome [12] | outcome [13] | outcome [15] | outcome [16] | outcome [17]

Cc1cc(Br)ccc1OCCN1CCCC1
active: potentiation [3] 12% | potentiation [15] 7.25%
inactive: outcome [1] | outcome [2] | outcome [4] | outcome [5] | outcome [6] | outcome [7] | outcome [8] | outcome [9] | outcome [10] | outcome [11] | outcome [12] | outcome [13] | outcome [14] | outcome [16] | outcome [17]

CC(=O)Oc1ccc(NC(=O)CCC2CCCCC2)c(C(=O)O)c1
active: inhibition [5] 68%
inactive: outcome [1] | outcome [2] | outcome [3] | outcome [4] | outcome [6] | outcome [7] | outcome [8] | outcome [9] | outcome [10] | outcome [11] | outcome [12] | outcome [13] | outcome [14] | outcome [15] | outcome [16] | outcome [17]

FC(F)(F)COc1nc(N2CCCCC2)nc(N2CCNCC2)n1
inactive: outcome [1] | outcome [2] | outcome [3] | outcome [4] | outcome [5] | outcome [6] | outcome [7] | outcome [8] | outcome [9] | outcome [10] | outcome [11] | outcome [12] | outcome [13] | outcome [14] | outcome [15] | outcome [16] | outcome [17]

NC(N)=NN=C1CCC(c2ccccc2)CC1 (stereo not drawn)
inactive: outcome [1] | outcome [2] | outcome [3] | outcome [4] | outcome [5] | outcome [6] | outcome [7] | outcome [8] | outcome [9] | outcome [10] | outcome [11] | outcome [12] | outcome [13] | outcome [14] | outcome [15] | outcome [16] | outcome [17]

Cc1ccc(NC(=O)CN(C)C(=O)CNC(=O)c2sc3ccccc3c2Cl)cc1
inactive: outcome [1] | outcome [2] | outcome [3] | outcome [4] | outcome [5] | outcome [6] | outcome [7] | outcome [8] | outcome [9] | outcome [10] | outcome [11] | outcome [12] | outcome [13] | outcome [14] | outcome [16] | outcome [17]
active: potentiation [15] 29.5%

C1CCN(c2nc(N3CCCCC3)nc(N3CCNCC3)n2)CC1
inactive: outcome [1] | outcome [2] | outcome [3] | outcome [4] | outcome [5] | outcome [6] | outcome [7] | outcome [8] | outcome [9] | outcome [10] | outcome [11] | outcome [12] | outcome [13] | outcome [14] | outcome [16] | outcome [17]
active: potentiation [15] 8.18%

COc1ccc(N2CCN(C3CCCCC3NS(=O)(=O)c3ccc(Cl)cc3)CC2)cc1 (stereo not drawn)
inactive: outcome [1] | outcome [2] | outcome [3] | outcome [4] | outcome [5] | outcome [6] | outcome [7] | outcome [8] | outcome [9] | outcome [10] | outcome [11] | outcome [12] | outcome [13] | outcome [14] | outcome [16] | outcome [17]
active: potentiation [15] 10.1%

COc1ccc(OC)c(Nc2c3c(nc4ccccc24)CCC3)c1
active: inhibition [5] 67% | inhibition [14] 30.5%
inactive: outcome [1] | outcome [2] | outcome [3] | outcome [4] | outcome [6] | outcome [7] | outcome [8] | outcome [9] | outcome [10] | outcome [11] | outcome [12] | outcome [13] | outcome [15] | outcome [16] | outcome [17]

COc1ccc(CNC(=O)C(C)NCc2ccc(S(N)(=O)=O)cc2)cc1 (stereo not drawn)
inactive: outcome [1] | outcome [2] | outcome [3] | outcome [4] | outcome [5] | outcome [6] | outcome [7] | outcome [8] | outcome [9] | outcome [10] | outcome [11] | outcome [12] | outcome [13] | outcome [14] | outcome [15] | outcome [16] | outcome [17]

C/C(=C\c1cccc(Cl)c1Cl)C(=O)c1c(C)cc(C)[nH]c1=O
inactive: outcome [1] | outcome [2] | outcome [3] | outcome [4] | outcome [5] | outcome [6] | outcome [7] | outcome [8] | outcome [9] | outcome [10] | outcome [11] | outcome [12] | outcome [13] | outcome [14] | outcome [16] | outcome [17]
active: potentiation [15] 16.5%

CCOC(=O)C1=NNC(C(=O)c2ccc(Cl)cc2)C1c1ccc(OC)cc1 (stereo not drawn)
inactive: outcome [1] | outcome [2] | outcome [3] | outcome [4] | outcome [5] | outcome [6] | outcome [7] | outcome [8] | outcome [9] | outcome [10] | outcome [11] | outcome [12] | outcome [13] | outcome [14] | outcome [16] | outcome [17]
active: potentiation [15] 8.48%

From PubChem BioAssay
